Experimental data reported in PubChem BioAssay (NCI).
Where “and” joins values, the source holds several entries; their conditions need not be identical. Equal values may be shown once. About 79,000 compounds went through this panel and 15% of them were active in at least one assay; those are over-represented in the sample as a whole. Rule as the data show it: active = growth inhibition above about 70%; inactive = the rest. Where a SMILES comes first, the peptide text is derived from it. [ ]: non-standard residue; d: D form. The star is where a group is joined. ξ: configuration not given here. ξNMe2Val = CC(C)C(C(=O)*)N(C)C; NMeV = CN[CH](C(=O)O)C(C)C; NHBn = c1ccc(CN*)cc1

Columns and labels:
[1] = NCI Yeast Anticancer Drug Screen. Data for the rad50 strain (AID 155);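 also: 0% = growth of vehicle-only cultures of the same strain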; settings: S. cerevisiae rad50 strain growth inhibition; at 50.0 µM; active compounds read high
In short: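 A DNA repair-deficient yeast mutant serves as the test organism; compound-induced growth inhibition is calculated against vehicle-treated cells.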

[2] = NCI Yeast Anticancer Drug Screen. Data for the mec2-1 strain (AID 157); settings: S. cerevisiae mec2-1 strain, at 50.0 µM, active compounds read high
In short: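 Cells of the genetically defined mec2-1 yeast strain are incubated with test compound. Inhibition of growth is calculated against vehicle-treated controls.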

[3] = NCI Yeast Anticancer Drug Screen. Data for the sgs1 mgt1 strain (AID 161);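 also: 0% = growth of cultures given vehicle only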; settings: S. cerevisiae sgs1 mgt1 strain, at 50.0 µM, active compounds read high
In short: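 Test agents were incubated with a DNA-repair-mutant yeast strain. Growth was then read and compared against vehicle-treated controls.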

[4] = NCI Yeast Anticancer Drug Screen. Data for the cln2 rad14 strain (AID 165);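 also: 0% = growth equal to vehicle treated cultures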; settings: S. cerevisiae cln2 rad14 strain, at 50.0 µM, active compounds read high
In short: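 The screen exposed genetically defined yeast (cln2 rad14) to test compounds and scored growth inhibition relative to vehicle-treated controls.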

[5] = NCI Yeast Anticancer Drug Screen. Data for the bub3 strain (AID 167); settings: S. cerevisiae bub3 mutant strain, at 50.0 µM, active compounds read high
In short: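 Inhibition values come from growth of compound-treated mutant yeast normalised to vehicle-treated controls.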

[6] = NCI Yeast Anticancer Drug Screen. Data for the mlh1 rad18 strain (AID 175); settings: S. cerevisiae mlh1 rad18 strain growth inhibition; at 50.0 µM; active compounds read high
In short: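 Compound-treated yeast growth, normalised to vehicle controls. Strain bears defined DNA repair mutations.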

Measured: growth inhibition

NS(=O)(=O)c1ccc([As](=O)(O)c2ccccc2)cc1
inactive: [1] 14.2% | [2] -9.35% | [3] 7.85% | [4] 15.7% | [5] 9.5% | [6] -7.75%

C1CN1[PH+](N1CC1)N1CC1.[C-]#[O+].[C-]#[O+].[C-]#[O+].[C-]#[O+].[C-]#[O+].[Cr]
inactive: [1] -5.55% | [2] -4.65% | [3] -0.75% | [4] -11.8% | [5] 2.4% | [6] -17.3%

Cc1ccc2[nH]c(=S)n(-c3ccc(Cl)cc3)c(=O)c2c1
inactive: [1] 9.3% | [2] 25.5% | [3] 29.9% | [4] 18.8% | [5] 24% | [6] -2.05%

COc1ccccc1CC(C)N (stereo not given)
inactive: [1] 1.35% | [2] -5.6% | [3] 8.3% | [4] 16% | [5] 16.1% | [6] 16.3%

COc1cc([N+](=O)[O-])ccc1[As](=O)(O)O
inactive: [1] 0% | [2] -4.1% | [3] 8.95% | [4] -63.5% | [5] 10.7% | [6] -1.05%

O=C(COc1ccc(Cl)c(Cl)c1)NCCc1cc[n+](Cc2ccc(Cl)cc2S(=O)(=O)F)cc1
inactive: [1] 7.45% | [2] 5.4% | [3] -9.05% | [4] 31.5% | [5] 1.8% | [6] 11.9%

O=C([O-])C(F)(F)C(F)(F)F.[C-]#[O+].[C-]#[O+].[C-]#[O+].[C-]#[O+].[C-]#[O+].[Mn]
inactive: [1] -8% | [2] -29% | [3] 3.65% | [4] 0% | [5] 0.25% | [6] -7.25%

O=C(O)C(O)(c1ccccc1)C1CCCCC1 (stereo not given)
inactive: [1] 1% and 8.5% | [2] -19.5% and 5.45% | [3] -2.1% and -8.8% | [4] 18.6% and -7.65% | [5] -30.9% and 0.6% | [6] -1.6% and -2.85%

O=C(O)CC1NCc2cc3ccccc3nc21 (stereo not given)
inactive: [1] 6.4% | [2] -13.2% | [3] -17.2% | [4] 10% | [5] -0.8% | [6] 16.6%

C=C(C)CCP(=S)(OCC)OCC
inactive: [1] -27.9% | [2] -18.3% | [3] -24.2% | [4] -22.7% | [5] 5.45% | [6] -3.45%

CCc1ccccc1C(C(=O)NC1CN2CCC1CC2)c1ccsc1 (stereo not given)
inactive: [1] -10% | [2] -28.8% | [3] -43.3% | [4] -21.2% | [5] 8.05% | [6] -23.1%

COC(=O)c1cccc(S(=O)(=O)F)c1
inactive: [1] -9.85% | [2] -5.05% | [3] -15.7% | [4] -13.4% | [5] 20.1% | [6] -28.4%

CC(C)C(NC(=O)C(C(C)C)N(C)C)C(=O)N(C)C(C(=O)N1CCCC1C(=O)N1CCCC1C(=O)NCc1ccccc1)C(C)C (stereo not given) (ξNMe2Val-V[NMeV]PP-NHBn; configuration not given here)
inactive: [1] -18.3% | [2] -17.7% | [3] -22.9% | [4] 12% | [5] 3.55% | [6] -47%

CCCCC[N+]1=Cc2cc(O)c(O)cc2CC1
inactive: [1] -11.1% | [2] -5.7% | [3] 1.75% | [4] -24.9% | [5] -12.4% | [6] -21.7%

CN(Cc1ccccc1)CC(O)c1ccccc1Cl (stereo not given)
inactive: [1] -0.75% | [2] -2.7% | [3] 21.4% | [4] -28.2% | [5] 13.3% | [6] 25.1%

COc1ccc2c(c1O)C13CCN(C)C(C2)C1CCC(O)C3 (stereo not given)
inactive: [1] -16.4% | [2] 2.95% | [3] -11.8% | [4] -11.8% | [5] -1.7% | [6] -20%

NCCN.O=N[O-].O=N[O-].O=N[O-].O=N[O-].[Co+3].[K+]
inactive: [1] -1.1% | [2] 4.05% | [3] 14.4% | [4] 12.3% | [5] 3.6% | [6] 2.1%

CCOC(=O)C(C(=O)OCC)P(=S)(S)c1ccccc1 (stereo not given)
inactive: [1] 6.2% | [2] -33.9% | [3] -11.2% | [4] 9.2% | [5] -9.6% | [6] -10.1%

COP(=O)(Cc1ccccc1)OC
inactive: [1] -1% | [2] 5.15% | [3] -0.95% | [4] -43.1% | [5] 2.3% | [6] -11.8%

O=C(O)C(F)(F)F.O=C(O)C(F)(F)F.O=C(O)C(F)(F)F.O=C(O)C(F)(F)F.[Rh].[Rh]
inactive: [1] 26.8% | [2] 17.1% | [3] 22.1% | [4] 21.2% | [5] 21.4% | [6] 28%
